Screening data as filed in PubChem BioAssay.
Sampled rows, rich in hits. Any-hit rate of the full collection: about 2.3%.
ADAM17 inh: ADAM17 inhibitors, primary screen, biochemical, QFRET | recombinant ADAM17, EDANS/DABCYL FRET peptide cleavage | AID 720648, 2013 | inhibition, % at 6.95 µM | Disintegrin and metalloproteinase domain-containing protein 17 (Homo sapiens), P78536 | hit rate 0.83% among 370,000;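 active = inhibition above the mean of compounds lying between control limits plus 3 SD, set per campaign, cut at about 8.5% in these data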;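 note: 0% = DMSO-only wells as the low control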
KLK7 zymogen act: proKLK7 zymogen activators, primary screen, biochemical, fluorescence intensity | purified proKLK7, EDANS-DABCYL substrate fluorescence; 100% is mature enzyme control, 0% vehicle | activation, % at 7 µM | hit rate 0.9% among 370,000;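 active = activation above the mean of all tested compounds plus 3 SD, computed per campaign excluding outliers beyond control limits, cut at about 13% in these data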
Target sequence (P49862 whole entry, looked up): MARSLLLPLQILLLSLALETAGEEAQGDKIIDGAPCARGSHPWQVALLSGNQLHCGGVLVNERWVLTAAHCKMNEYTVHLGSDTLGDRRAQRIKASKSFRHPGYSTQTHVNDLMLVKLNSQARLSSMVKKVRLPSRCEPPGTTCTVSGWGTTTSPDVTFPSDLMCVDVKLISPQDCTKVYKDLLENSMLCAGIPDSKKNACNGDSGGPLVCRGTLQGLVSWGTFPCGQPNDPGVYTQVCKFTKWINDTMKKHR
ADAM10 inh: human ADAM10 inhibitors, primary screen, biochemical, QFRET, HTS; Disintegrin and metalloproteinase domain-containing protein 10 (Homo sapiens), O14672; recombinant ADAM10, EDANS/DABCYL FRET peptide cleavage, 3 h; inhibition, % at 7 µM; hit rate 0.62% among 370,000; AID 720582, 2013;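 active = inhibition above a per-campaign cutoff equal to the mean of compounds falling between control-based bounds plus 3 SD, cut at about 20% in these data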;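 note: 0% = DMSO wells while the 100% control is not disclosed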
V-ATPase pH: regulators of yeast V-ATPase proton pumping, primary screen, pHLuorin cytosolic pH fluorescence | AID 504577, 2011 | response, % at 10 µM | S. cerevisiae | hit rate 0.37% among 350,000; in the data active = response mostly above about 7.3%, no sharp cut-off; inactive = mostly below about 5.4%; note: actives read high
KLK7 act conf: proKLK7 zymogen activators, confirmation, biochemical, fluorescence intensity, triplicate; purified proKLK7, EDANS-DABCYL substrate fluorescence; scaled: vehicle 0, mature enzyme 100; AID 686949, 2013; hit rate 68% among 3,200; shares compounds with KLK7 zymogen act; activation, % at 7 µM;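 active = activation, as change over the incubation, above the mean of all tested compounds plus 3 SD, cut at about 13% in these data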
EDANS-DABCYL int: EDANS-DABCYL substrate optical interference, artefact control for kallikrein-7 zymogen activator project, biochemical, fluorescence intensity, high throughput. hit rate 80% among 3,200. shares compounds with KLK7 zymogen act. no enzyme, 4 h; solvent 0%, active enzyme control 100%. activation, % at 7 µM;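 active = activation above the all-compound mean plus 3 SD, ignoring values outside control-based bounds, cut at about 4.8% in these data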;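 note: value is the 4 h activation minus the activation read at time zero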
EDANS interf: counter-screen for kallikrein-7 activators: EDANS-DABCYL interference, dose response. shares compounds with KLK7 zymogen act. EDANS-DABCYL peptide fluorescence interference, no enzyme. EC50, µM. hit rate 20% among 250. AID 720493;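 active = compounds that raise the fluorescence signal in this interference counterscreen, with EC50 at or below 10 µM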;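 note: intact quenched peptide substrate alone read at 355 nm excitation and 520 nm emission; signal is fluorescence gain from T0 to T4 after four hours at room temperature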
An asterisk follows results filed as active; i = inactive; x = not tested or not shown.

SMILES	ADAM17 inh	KLK7 zymogen act	ADAM10 inh	V-ATPase pH	KLK7 act conf	EDANS-DABCYL int	others
COc1cccc(-n2c(SCC(=O)NCc3ccco3)nnc2-c2c[nH]c3ccccc23)c1	-0.5	-0.4	-17.2	3.5	x	x
CCOC(=O)c1cnc2c(C(=O)OC)cccc2c1NCc1ccco1	i	14.3*	i	1.2	14.6*	7.3*	EDANS interf=>69.5
COC(=O)c1ccc(CNC(=O)COC(=O)CCC(=O)c2ccc(F)cc2)cc1	3.5	0.8	-1.9	0.0	x	x
Cc1ccc(CNC(=O)c2cnc(-c3ccccn3)nc2C(F)(F)F)cc1	-0.1	-0.1	4.4	2.6	x	x
CCC(NC(=O)OCc1ccccc1)C(=O)Oc1ccc2ccc(=O)oc2c1 (stereo not given)	i	74.6*	i	-3.1	434.2*	455.3*
COC(=O)CC#C[C@H](C)[C@@H](NS(C)(=O)=O)C1CCCCC1	-1.6	1.1	-4.0	x	x	x
CCOC(=O)C1=Nc2cccc3c(O)ccc1c23	-44.4	53.4*	-166.8	x	79.0*	84.5*
COc1ccc2oc(=O)c(C(=O)N3CCN(C(=O)c4ccccc4)CC3)cc2c1	-211.3	20.8*	i	6.2	24.9*	15.8*	EDANS interf=>69.5
O=C1CCC(C(=O)OCc2cc(=O)oc3ccc4ccccc4c23)=NN1	-243.7	144.8*	i	6.0	357.3*	370.8*
COC(=O)C1=CN(CC2CCCO2)C=C(C(=O)OC)C1c1cccc(O)c1 (stereo not given)	i	62.8*	i	-0.2	65.5*	61.1*
Cc1cccn2c(=O)c3cc(C(=O)NCC4CCCO4)c(=N)n(CCN4CCOCC4)c3nc12 (stereo not given)	i	14.2*	i	-20.8	8.5	9.4*
COc1ccc(CNC(=O)COC(=O)c2cc(-c3cccs3)nc3ccccc23)cc1OC	-82.8	14.8*	-345.4	0.0	-3.5	0.1
CN1CCN(Cc2cc(=O)oc3ccc(Cl)cc23)CC1	-1.2	-0.4	-8.6	3.6	x	x
CCCCCCC[C@H](N)[C@H](O)C(=O)N(C)[C@@H](CCS(C)=O)C(=O)N[C@@H](Cc1ccc(O)cc1)C(=O)O (stereo not given in full)	-5.3	x	-10.7	x	x	x
CCC[C@H](/C=C/C(=O)OC(C)(C)C)Sc1ccc(N)cc1	6.4	0.1	10.6	x	x	x
Cc1nn(-c2ccccc2)nc1C(N)=O	-4.1	0.4	1.0	1.7	x	x
O=C1C2C3C=CC(C3)C2C(=O)N1/N=C/c1cn(Cc2ccc(F)cc2)c2ccccc12 (stereo not given)	2.6	-0.1	4.2	0.3	x	x
O=C(NCCc1ccc(Cl)cc1)c1ccc2c(c1)ncn2C1CCCCC1	0.2	0.3	-1.2	x	x	x
O=C(NC1CCCC1)C1(C(=O)C2CC2)CC(c2ccccc2C(F)(F)F)=NO1 (stereo not given)	2.9	0.9	10.3	x	x	x
CC(=O)C1=CCN(C)CC1	-2.3	0.3	-9.2	x	x	x
COc1cccc(Oc2c(C)oc3c(CN4CCCCC4)c(O)ccc3c2=O)c1	i	61.5*	i	-3.1	61.3*	71.4*
CCN(CC)C(=O)COc1ccc2oc(-c3ccco3)cc(=O)c2c1	i	27.7*	i	2.7	52.5*	54.6*
N=C1/C(=C/c2coc3ccccc3c2=O)C(=O)N=C2SC(c3ccco3)=NN12	x	x	x	5.2	x	x
COc1ccc(OC)c(/C=N/NC(=O)CCc2c(C)n[nH]c2C)c1	-320.1	16.8*	i	0.6	32.3*	35.4*
CCCc1cc(=O)oc2c(CN3CCN(C)CC3)c(O)c(Cl)cc12	i	59.5*	i	-4.0	70.6*	76.5*
SMILES	ADAM17 inh	KLK7 zymogen act	ADAM10 inh	V-ATPase pH	KLK7 act conf	EDANS-DABCYL int	others
O=Cc1ccccc1OCCCOc1cccc2cccnc12	-0.9	0.4	0.7	-4.9	x	x
COC(=O)N1CCCCC1c1cc(C(=O)NCc2ccc(Cl)c(Cl)c2)no1 (stereo not given)	-2.1	0.6	-5.5	x	x	x
COc1ccccc1NS(=O)(=O)c1cccc(NC(=O)NCCCl)c1	-4.9	0.5	-1.4	-1.0	x	x
COC(=O)c1cccc(OC[C@@H](O)CN2CCC(C(O)(c3ccccc3)c3ccccc3)CC2)c1	6.9	0.0	2.4	x	x	x
O=C(C1CCCN(S(=O)(=O)c2ccccc2[N+](=O)[O-])C1)N1CCN(Cc2ccccc2)CC1 (stereo not given)	0.3	0.4	0.0	x	x	x
Cc1ccc(C)c(OCCC(=O)OCC(=O)N2CCN(S(=O)(=O)c3ccc(Cl)cc3)CC2)c1	-1.4	0.3	-2.2	-1.2	x	x
COC(=O)C1=CN(c2cc(C)cc(C)c2)C=C(C(=O)OC)C1c1cccc(F)c1	-9.8	-2.5	-28.3	3.4	x	x
CC[C@@H]1CN(C)[C@H]2Cc3c([nH]c4ccccc34)C(=O)C[C@@H]1[C@@H]2C(=O)OC	-33.0	16.8*	-149.6	-1.4	4.8	5.2*
COc1ccc(C(=O)Oc2ccc3ccc(=O)oc3c2)cc1	-48.5	19.5*	-110.9	1.3	122.3*	128.0*
C=CCNc1sc(C(=O)c2cccs2)c(N)c1C#N	0.7	86.8*	5.9	-0.9	5.8	-5.8
C[C@@H]1COc2cccc(N3CCCC3)c2S(=O)(=O)N1	-3.6	0.1	-13.4	x	x	x
CCC(C)c1ccc(O)c(NC(=S)NC(=O)c2cccnc2)c1 (stereo not given)	6.6	1.0	7.1	-2.3	x	x
COc1ccc(C(=O)N(C)[C@H]2C[C@H]3c4[nH]c5c(-c6ccccc6)cccc5c4CCN3C(=O)[C@H]2[C@H](C)O)cc1	-14.2	-0.6	-53.0	x	x	x
CCOCCCn1c(=NC(C)=O)c(C#N)cc2c(=O)n3ccccc3nc21	i	22.6*	i	-5.3	6.3	16.7*
O=C(CCn1nnc(-c2cccs2)n1)N1CCCCC1	3.6	-0.3	4.1	x	x	x
CCC(=O)OCc1cc(=O)oc2ccc3ccccc3c12	i	22.5*	i	0.0	-7.3	-18.5
CCN1Cc2nnn(Cc3ccccc3)c2-c2cc(F)ccc2S1(=O)=O	-1.1	0.4	-2.6	x	x	x
CCOC(=O)N1CCC(N2CCCC(C(=O)c3ccc4cc(OC)ccc4c3)C2)CC1 (stereo not given)	i	68.9*	i	-2.5	-29.5	-45.2
O=C(Nc1ccc(C2=CN(Cc3ccccc3)CCC2=O)cc1)OCc1ccccc1	-4.5	19.9*	2.6	-3.5	-0.3	0.8
Cc1c(O)ccc2c(CN3CCN(Cc4ccccc4)CC3)cc(=O)oc12	i	46.0*	i	-1.0	78.2*	74.6*
COC(=O)[C@]12C[C@H](CC(=O)NCC3CCCCC3)C(=O)N(CCc3ccc(OC)c(OC)c3)C1=C[C@H](C(C)C)O[C@@H]2C1CC1	0.8	0.2	-4.2	x	x	x
C[C@H]1[C@@H](N(C)Cc2cccs2)CC[C@@]23CCCN2C(=O)CCC[C@@H]13	-2.0	x	0.2	x	x	x
COc1ccc(/C=C/C(=O)Nc2ccc(-n3nncc3-c3ccc(OC)c(OC)c3)cc2)cc1OC	-15.8	28.0*	-90.5	1.0	-8.9	-20.1
CCCN1C(=O)c2ccccc2NC1c1ccc(C)cc1 (stereo not given)	-371.7	14.5*	i	1.8	9.6	7.3*
Cc1ccc2nc(NCC(N)=O)nc(-c3ccccc3)c2c1	-426.5	29.9*	i	x	22.0*	33.6*
